TDP1 cell CPT = growth inhibition of DT40 Tdp1-/-;hTDP1 cells with camptothecin (screen for TDP1 inhibitors) | chicken DT40 Tdp1-/-;hTDP1 cells + 20 nM CPT, ATP luminescence, 48 h | Potency, µM (highest dose often 46.2 µM), hits mostly inhibitors | actives 12% (n = 420,000) | AID 686979; also: nearly all actives have a fitted effect of over 55% in size
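Chicken DT40 Tdp1-/- cells stably complemented with human TDP1 were seeded at 400 cells/well in medium containing 20 nM camptothecin, exposed to pin-transferred compounds, and grown at 37 °C for at least 48 hr. Viability was read as ATP luminescence.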
ELG1 DNA repair = inhibitors of ELG1-dependent DNA repair in HEK293T cells; AID 504467; actives 2.3% (n = 330,000); Potency, µM (titrated, usually from 46.1 µM), hits mostly inhibitors; HEK293T ELG1-luciferase reporter, luminescence, 16 h; DNA damage induced by 5-fluorouridine; also: nearly all actives have a fitted effect of over 55% in size
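HEK293T cells expressing luciferase-tagged ELG1 (2,000/well) received 5-Fluorouridine plus compound or DMSO for 16 hr at 37 °C. Luciferase was read by ONE-Glo luminescence after 30 min at room temperature.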
TDP1 cell noCPT = qHTS for Inhibitors of human tyrosyl-DNA phosphodiesterase 1 (TDP1): qHTS in cells in absence of CPT. DT40 Tdp1-/- hTDP1 cells, no CPT, ATP luminescence, 48 h. Potency, µM (highest dose often 46.2 µM), most hits filed as inhibitors. actives 15% (n = 420,000). AID 686978, 2013; also: nearly all actives have a fitted effect of over 55% in size
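Chicken DT40 Tdp1-/- cells complemented with human TDP1, screened without camptothecin (DMSO vehicle only), 400 cells/well. Compounds pin-transferred, cells incubated at 37 °C for at least 48 hr. Growth read as ATP-dependent luminescence (CellTiter-Glo, 30 min at RT).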
RORgamma inh = ROR gamma (mouse) transcription inhibition | P51450 | Drosophila S2 Gal4-RORgamma UAS-luciferase reporter, 20 h | Potency, µM (series often up to 53.6 µM), usual class: inhibitors | actives 5.4% (n = 310,000) | AID 2551; also: nearly all actives have a fitted effect of over 60% in size
Target sequence (P51450 whole entry, looked up, the tested form may be a part): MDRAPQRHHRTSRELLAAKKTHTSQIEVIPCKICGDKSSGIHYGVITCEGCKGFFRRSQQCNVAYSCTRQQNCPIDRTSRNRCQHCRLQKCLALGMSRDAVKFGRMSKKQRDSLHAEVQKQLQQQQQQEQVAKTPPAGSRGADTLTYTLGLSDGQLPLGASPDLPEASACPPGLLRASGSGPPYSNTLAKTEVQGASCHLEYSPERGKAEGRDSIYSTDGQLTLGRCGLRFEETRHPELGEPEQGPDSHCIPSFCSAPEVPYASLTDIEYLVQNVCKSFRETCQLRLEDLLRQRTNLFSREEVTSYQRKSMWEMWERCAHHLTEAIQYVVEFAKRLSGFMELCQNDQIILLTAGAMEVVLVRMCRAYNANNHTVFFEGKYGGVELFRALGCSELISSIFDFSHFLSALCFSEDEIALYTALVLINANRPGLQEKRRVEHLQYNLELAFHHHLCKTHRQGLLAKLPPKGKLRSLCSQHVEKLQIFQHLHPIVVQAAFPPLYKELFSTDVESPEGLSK
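Luminescence from a UAS-regulated Photinus luciferase reporter in stably transfected Drosophila Schneider cells is measured; decreased signal marks ROR gamma inhibition. Fusion expression is induced by 700 uM copper sulfate for 20 hr.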
IL1B secr inh = inflammasome signaling inhibition, IL-1 beta readout. THP-1 LPS/ATP IL-1B secretion, AlphaLISA, 16 h; hits give low values. activity change, % at 57.5 µM. AID 743279. actives 4.7% (n = 360,000); in the data active = activity change below about -50%; inconclusive = mostly about -30% to -49%
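THP-1 cells pretreated 1 hr with compounds (up to 57.5 uM final), then stimulated with LPS (250 ng/mL final) plus ATP (1.25 mM final); secreted IL-1B measured by AlphaLISA after 16 hr, decreased signal indicating inhibition.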
Gal4-VP16 FLuc = counter-screen for ROR gamma inhibitors: Gal4-VP16 reporter; AID 2546; Potency, µM (doses to about 53.6 µM), hits mostly inhibitors; actives 3.5% (n = 310,000); Drosophila S2 Gal4-VP16 UAS-luciferase, luminescence, 20 h;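 also: Gal4-VP16 expression switched on by copper sulfate through the metallothionein promoter; nearly all actives have a fitted effect of over 50% in size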
Numbers stand for hits; – = inactive; ? = inconclusive; · = not tested or not shown; [ ] = dose if it differs, or a comment. Only some compounds are listed: those with a hit (about 21% of all), similar ones and a draw of the others. Unless noted, calls follow the shape of the dose curve; as a rule, active = well fitted curve in the direction sought with a large enough effect; inconclusive = small, poorly fitted or top-dose-only effect, or another doubt; inactive = no such curve, though single readings can be large; an effect the other way counts as inactive or inconclusive.

SMILES	TDP1 cell CPT	ELG1 DNA repair	TDP1 cell noCPT	RORgamma inh	IL1B secr inh	Gal4-VP16 FLuc
CCCCC(=O)Nc1ccc(C(=O)OC2CCCCC2)cc1	?	–	?	–	–	–
Cc1cccc(S(=O)(=O)N2CCCc3ccccc32)c1	26µM	–	?	–	–	–
COc1cc2nc(N3CCCN(C)CC3)nc(NC3CCCCC3)c2cc1OC	7.9µM	·	8.9µM	·	·	·
O=C1N[C@@H](c2ccccc2)COC(=O)[C@H](Cc2ccc(F)cc2)CC/C=C/C[C@H]1CC(=O)N(CCO)Cc1ccccc1	18.4µM	?	14.6µM	·	–	·
Cc1nn(-c2ccccn2)c2c1C(c1ccccn1)C1=C(CCCC1=O)N2 (configuration not stated)	·	–	·	–	·	–
COc1cccc(CC2(CO)CCN(CC3=CC[C@H]4C[C@@H]3C4(C)C)CC2)c1	?	–	?	–	-55	–
CS(=O)(=O)c1ccc2nc(NC(=O)c3ccc(Cn4cc(Br)cn4)o3)sc2c1	–	–	–	–	–	–
O=C(CSc1ncccn1)NN=C1CCCCCCC1	–	–	–	–	–	–
CCOc1ccc(-c2nc(CCl)cs2)cc1	10µM	?	?	?	–	?
Cc1ccc(NC(=O)CCS(=O)(=O)c2cccc3nonc23)c(Br)c1	–	–	–	–	–	–
c1ccc(-c2cnc(C3CCCCC3)o2)cc1	–	·	–	·	–	·
CCC1CN(CCNC(=O)c2cccc(C(=O)OC)c2)Cc2cc(OC)ccc2O1 (configuration not stated)	–[9.04 µM]	·	–	·	·	·
O=C(COc1ccccc1Br)Nc1ccc(S(=O)(=O)N2CCCC2)cc1	?	?	?	·	–	·
Cc1ccc(-c2n[nH]c(=O)c3ccccc23)cc1S(=O)(=O)NCC1CCCO1 (configuration not stated)	?	–	?	–	–	–
CC(c1nc2ccccc2n1Cc1ccccc1)n1c(-c2cnccn2)nc2ccccc21 (configuration not stated)	14.6µM	·	20.6µM	·	–	·
Cc1cccc(NC(=O)NNC(=O)c2ccccn2)c1	–	–	–	·	–	·
C#CCOCCOCCOCCNc1nc(N2CCOCC2)nc(N2CCN(C(=O)CCCCCCCCCCNC(=O)[C@H](CO)n3cc(CCCSC)nn3)CC2)n1	23.1µM	?	?	·	–	·
CSc1ncccc1C(=O)NNc1cc(Cl)ccc1Cl	–	–	–	–	–	–
Cc1ccccc1OCC(=O)Nc1ccc(N2CCN(C)CC2)c(Cl)c1	?	?	15µM	–	?	–
Cc1ccc(-n2nnc(-c3nsc(NC(=O)c4ccc(C)c(C)c4)n3)c2C)cc1	13µM	·	13µM	·	·	·
COc1ccc(NS(=O)(=O)c2ccc3[nH]c(=O)ccc3c2)cc1OC	–	·	–	·	·	·
Cc1ccc(-c2nnn(CC(=O)N(c3cccc(F)c3)C(C(=O)NC3CCCC3)c3ccco3)n2)o1 (configuration not stated)	21µM	?	16µM	–	–	–
Cc1cc(C)c(NS(=O)(=O)c2ccc(NC(=O)c3cccs3)cc2)c(C)c1	–	?	–	?	–	?
COc1ccc(C(=O)NNC(=O)c2cccc(S(=O)(=O)N3CCOCC3)c2)cc1	–	–	–	·	–	·
O=C(Nc1ncc(Cc2cccc(Cl)c2)s1)c1ccc([N+](=O)[O-])cc1	?	–	8.2µM	5.01µM	–	2.82µM
SMILES	TDP1 cell CPT	ELG1 DNA repair	TDP1 cell noCPT	RORgamma inh	IL1B secr inh	Gal4-VP16 FLuc
COc1ccc(NC(=O)CC2C(=O)N(c3ccc(Cl)cc3)C(=S)N2CCc2ccccn2)cc1 (configuration not stated)	26µM	–	?	–	–	?
COc1cccc(OC)c1C(=O)Nc1ccc2c(c1)CCCN2S(=O)(=O)c1ccc(C)cc1	?	–	?	–	–	–
CC(=NC1CC1)c1c(-c2ccccc2)[nH]n(-c2nc3ccccc3s2)c1=O	?	–	22.4µM	1.26µM	·	?
C=C1CC2(CC(c3ccccc3)OC(c3ccccc3)C2)OC1=O (configuration not stated)	1.8µM	·	2.6µM	·	-115	·
C[C@@H]1CN([C@H](C)CO)C(=O)CCCn2nncc2CO[C@@H]1CN(C)S(=O)(=O)c1ccc(F)cc1	–	·	?	·	–	·
Cc1ccc(CNC(=O)c2c3c(nc4ccccc24)C(=O)N(C2CCCCC2)C3)cc1	?	·	16µM	·	·	·
CC1(C(=O)Nc2ccc(F)cc2F)CCN1C(=O)Cc1ccccc1 (configuration not stated)	–	·	–	·	–	·
Cc1cccc(N2CCN(C(=O)CSc3ccc4c(c3)OCCO4)CC2)c1C	–	11µM	–	·	–	·
C[C@@H]1CN([C@H](C)CO)C(=O)c2cc(Br)cnc2O[C@@H]1CN(C)Cc1ccc(F)cc1	–	·	–	·	–	·
COc1cccc(C(=O)NCC(c2ccc3c(c2)OCO3)N2CCN(c3ccc(F)cc3)CC2)c1 (configuration not stated)	15µM	?	10µM	·	–	·
COC(=O)N(C)C[C@@H]1OCc2cnnn2CCCC(=O)N([C@H](C)CO)C[C@@H]1C	–	·	–	·	–	·
Cc1ccccc1OCC(=O)Nc1nc2ccccc2[nH]1	–	?	–	7.08µM	–	?
Cc1cccc(-c2nnc(SCC#N)n2Cc2ccccc2)c1	–	–	–	–	–	–
CCCN1CCC(C)(C(=O)Nc2cccc(OC(C)C)c2)C1 (configuration not stated)	–	·	–	·	–	·
CN(C)/C=C/C(=O)c1ccc2noc(-c3ccccc3)c2c1	?	23µM	?	–	-52	–
Cc1ccc(NC(=O)C2(C)CCN2C(=O)Cc2ccc(C(C)(C)C)cc2)cc1C (configuration not stated)	20.6µM	·	10.3µM	·	–	·
COc1cc(NC(=S)N2CCN(C(c3ccccc3)c3ccccc3)CC2)cc(OC)c1	?	–	–	4.5µM	?	–[0.365 µM]
CS(=O)(=O)Nc1ccc(N2CCN(c3ccc(C(F)(F)F)cn3)CC2)nc1	?	?	?	?	–	–
Cc1ccc(C)c(OCC(O)CN2CCC(CN3C(=O)c4cccc5cccc(c45)C3=O)CC2)c1 (configuration not stated)	5.2µM	?	5.8µM	–	-97	–
COc1ccc(OCC(=O)Nc2ccc(Cl)c(-c3nc4ncccc4o3)c2)cc1	–	·	–	·	·	·
Cc1cc2oc(=O)cc(CN3CCOCC3)c2c(C)c1Cl	–	–	–	–	–	–

Screening data deposited in PubChem BioAssay by National Center for Advancing Translational Sciences (NCATS).
